Measured values: PubChem BioAssay (NCI)
About 83,000 compounds went through this panel and 20% of them were active in at least one assay; those are over-represented in the sample as a whole.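 48-hour exposure, single concentration, 96-well plates; percent growth endpoint where 0 means no net growth. Active: below 10.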 A number with no mark means an inactive call. Active and inactive are the calls of the source.

Columns and labels:
Experiment in all cases: NCI-60 one-dose screen, 48 h (100 = growth as untreated, 0 = no growth, -100 = all killed)
Conditions in all cases: 10 µM unless noted
[1] = system: SR leukemia
[2] = system: RPMI-8226 leukemia
[3] = system: OVCAR-8 ovarian
[4] = system: OVCAR-5 ovarian
[5] = system: OVCAR-4 ovarian
[6] = system: SK-OV-3 ovarian
[7] = system: IGROV1 ovarian
[8] = system: OVCAR-3 ovarian
[9] = system: HS 578T breast
[10] = system: NCI/ADR-RES ovarian
[11] = system: T-47D breast
[12] = system: BT-549 breast
[13] = system: MDA-MB-435 melanoma
[14] = system: SW-620 colon
[15] = system: MCF7 breast
[16] = system: HCT-116 colon
[17] = system: HCC-2998 colon
[18] = system: KM12 colon

`COC(=O)[C@]12CC[C@@H](C(/C=C/c3cccnc3)=N/O)[C@@H]1[C@H]1CC[C@@H]3[C@@]4(C)CC(=C/c5cccnc5)/C(=N/O)C(C)(C)[C@@H]4CC[C@@]3(C)[C@]1(C)CC2` was tested, and the growth [1] was 11.4%, the growth [2] was 1.81% (active) and the growth [3] was 39%. For the same compound, the growth [4] was 60.6%, the growth [5] was 40.8% and the growth [6] was 64.7%. It also gave a growth [7] of 16.9%, a growth [8] of 37.4% and a growth [9] of 78.6%. For the same compound, the growth [10] was 33.6%, the growth [11] was 27.3% and the growth [12] was 22.8%. The growth [13] was 36.2%, the growth [14] was 45.5% and the growth [15] was 25.6%. For the same compound, the growth [16] was 18.9%, the growth [17] was 45.9% and the growth [18] was 37.7%.

Compound `COc1cccc(-c2nn(-c3ccccc3)cc2-c2ccnc(NCCCNS(=O)(=O)c3ccc(Br)cc3)c2)c1` has a growth [1] of 13.3%, a growth [2] of 34.5% and a growth [3] of 47.9%. It also gave a growth [4] of 88.2%, a growth [5] of 46.5% and a growth [6] of 64.8%. The growth [7] was 47.6%, the growth [8] was 58.8% and the growth [9] was 66.2%. It also gave a growth [10] of 42%, a growth [11] of 18.5% and a growth [12] of 73%. The growth [13] was 54.3%, the growth [14] was 69.7% and the growth [15] was 29.6%. For the same compound, the growth [16] was 40.8%, the growth [17] was 46% and the growth [18] was 44.1%.

Work on `COc1ccc2c(c1)c(-c1nc(-c3c[nH]c4ncccc34)cs1)cn2CCNC(=O)OC(C)(C)C` yielded a growth [1] of 62.7%, a growth [2] of 41.2% and a growth [3] of 45.7%. The growth [4] was 104%, the growth [5] was 55.7% and the growth [6] was 110%. The growth [7] was 61.1%, the growth [8] was 84.4% and the growth [9] was 76.3%. The growth [10] was 56.6%, the growth [11] was 9.63% (active) and the growth [12] was 84.5%. It also gave a growth [13] of 94.7%, a growth [14] of 96% and a growth [15] of 37.3%. For the same compound, the growth [16] was 87.6%, the growth [17] was 96.6% and the growth [18] was 46.1%.

Work on `CC(=O)OCCCCCCn1c2ccccc2c2c3c(c4c5ccccc5n(C)c4c21)C(=O)N(O)C3=O` yielded a growth [1] of 17.1%, a growth [2] of 31.2% and a growth [3] of 66.3%. For the same compound, the growth [4] was 98.6%, the growth [5] was 70.5% and the growth [6] was 86.9%. For the same compound, the growth [7] was 49.6%, the growth [8] was 77.2% and the growth [9] was 124%. It also gave a growth [10] of 52.1%, a growth [11] of 42.9% and a growth [12] of 69.2%. The growth [13] was 75.9%, the growth [14] was 76.4% and the growth [15] was 30.4%. It also gave a growth [16] of 48.6%, a growth [17] of 76% and a growth [18] of 68.8%.

For `COc1ccc(NC(=S)N/N=C/c2ccccc2SSCCC(=O)OC[C@H]2O[C@H](O)[C@H](O)[C@@H](O)[C@@H]2O)cc1`, the growth [1] was 49.6%, the growth [2] was 91.7% and the growth [3] was 68.3%. The growth [4] was 100%, the growth [5] was 80.4% and the growth [6] was 73.5%. For the same compound, the growth [7] was 56.8%, the growth [8] was 91.3% and the growth [9] was 91.6%. It also gave a growth [10] of 59.7%, a growth [11] of 66% and a growth [12] of 68.9%. For the same compound, the growth [13] was 52.8%, the growth [14] was 93.5% and the growth [15] was 44.7%. For the same compound, the growth [16] was 72.9%, the growth [17] was 94.2% and the growth [18] was 63.3%.

For `O=S(=O)(NCCCNc1cc(-c2cn(-c3ccccc3)nc2-c2cccc(O)c2)ccn1)c1ccc(F)cc1`, the growth [1] was 6.17% (active), the growth [2] was 21.4% and the growth [3] was 23.4%. It also gave a growth [4] of 65.5%, a growth [5] of 35.7% and a growth [6] of 49%. The growth [7] was 40.6%, the growth [8] was 45.8% and the growth [9] was 24.3%. For the same compound, the growth [10] was 25.9%, the growth [11] was 14.8% and the growth [12] was 40.6%. The growth [13] was 38.9%, the growth [14] was 30.1% and the growth [15] was 27.2%. The growth [16] was 23%, the growth [17] was -34.8% (active) and the growth [18] was 24.2%.

In the case of `CC(=O)c1c(C)[nH]c(-c2nc3ccc(N4CCN(C)CC4)cc3[nH]2)c1-c1ccc(OCC2CCOCC2)cc1`, the growth [1] is reported as 28.1%, the growth [2] is reported as -2.05% (active) and the growth [3] is reported as 38%. It also gave a growth [4] of 43.8%, a growth [5] of 35.7% and a growth [6] of 13.5%. The growth [7] was 16.2%, the growth [8] was 30.7% and the growth [9] was 19.5%. The growth [10] was 31.7%, the growth [11] was 29.1% and the growth [12] was 57.1%. The growth [13] was 23.5%, the growth [14] was 50.6% and the growth [15] was 6.13% (active). It also gave a growth [16] of 19.8%, a growth [17] of 31.7% and a growth [18] of 34.2%.

For `O=C1c2cc3c(cc2-c2c1c1ccc(Cl)cc1c(=O)n2C[C@H](O)[C@@H](O)[C@H](O)CO)OCO3`, the growth [1] was 0.866% (active), the growth [2] was 0.957% (active) and the growth [3] was 1.03% (active). For the same compound, the growth [4] was -2.44% (active), the growth [5] was 18.6% and the growth [6] was -23.1% (active). The growth [7] was 9.99% (active), the growth [8] was -10.4% (active) and the growth [9] was 11.3%. The growth [10] was 7.03% (active), the growth [11] was -8.86% (active) and the growth [12] was -1.82% (active). For the same compound, the growth [13] was -39.2% (active), the growth [14] was 2.65% (active) and the growth [15] was 1.66% (active). For the same compound, the growth [16] was 11.1%, the growth [17] was 16.3% and the growth [18] was 7.14% (active).

Work on `O=C1C(=O)N(CCCCn2cc(-c3ccccc3)nn2)c2ccccc21` yielded a growth [1] of 108%, a growth [2] of 95.6% and a growth [3] of 103%. The growth [4] was 102%, the growth [5] was 106% and the growth [6] was 111%. It also gave a growth [7] of 101%, a growth [8] of 111% and a growth [9] of 99.1%. The growth [10] was 104%, the growth [11] was 93.4% and the growth [12] was 96.7%. The growth [13] was 108%, the growth [14] was 104% and the growth [15] was 94.9%. It also gave a growth [16] of 101%, a growth [17] of 117% and a growth [18] of 104%.

In the case of `CN1CCN(CCOc2ccc(-c3cnc4c(-c5ccccc5F)cnn4c3)cc2)CC1`, the growth [1] is reported as -12.6% (active), the growth [2] is reported as -9.99% (active) and the growth [3] is reported as 40.7%. It also gave a growth [4] of 80.4%, a growth [5] of 63.6% and a growth [6] of 94.2%. For the same compound, the growth [7] was 57.3%, the growth [8] was 20.3% and the growth [9] was 76.9%. The growth [10] was 48.8%, the growth [11] was 23% and the growth [12] was 69.9%. The growth [13] was -29.2% (active), the growth [14] was -73.8% (active) and the growth [15] was 19.2%. For the same compound, the growth [16] was 3.73% (active), the growth [17] was 22.4% and the growth [18] was 9.44% (active).

Work on `C#CCn1c(C)cc(C)c(C#N)c1=O` yielded a growth [1] of 101%, a growth [2] of 103% and a growth [3] of 103%. It also gave a growth [4] of 99.9%, a growth [5] of 105% and a growth [6] of 118%. The growth [7] was 103%, the growth [8] was 112% and the growth [9] was 103%. It also gave a growth [10] of 106%, a growth [11] of 101% and a growth [12] of 98%. The growth [13] was 106%, the growth [14] was 104% and the growth [15] was 91.5%. It also gave a growth [16] of 103%, a growth [17] of 105% and a growth [18] of 101%.

With `CCOC(=O)N1CCN(CCCCOc2ccc(C(C)(C)CC)cc2)CC1` the growth [1] was 90.3%, the growth [2] was 84.4% and the growth [3] was 103%. The growth [4] was 106%, the growth [5] was 93.8% and the growth [6] was 104%. The growth [7] was 110%, the growth [8] was 103% and the growth [9] was 108%. For the same compound, the growth [10] was 88.2%, the growth [11] was 79.7% and the growth [12] was 82.3%. For the same compound, the growth [13] was 105%, the growth [14] was 101% and the growth [15] was 103%. The growth [16] was 70.8%, the growth [17] was 107% and the growth [18] was 95.6%.

Work on `CC(C)(C)c1ccc(OP(=S)(N/N=C/c2ccccc2O)Oc2ccc(C(C)(C)C)cc2)cc1` yielded a growth [1] of 61.6%, a growth [2] of 45.8% and a growth [3] of 82.8%. It also gave a growth [4] of 91.6%, a growth [5] of 65.1% and a growth [6] of 65.2%. For the same compound, the growth [7] was 63.5%, the growth [8] was 47.5% and the growth [9] was 94.5%. For the same compound, the growth [10] was 87.8%, the growth [11] was 70.2% and the growth [12] was 89.5%. For the same compound, the growth [13] was 72%, the growth [14] was 77.7% and the growth [15] was 53.8%. It also gave a growth [16] of 42.9%, a growth [17] of 86.2% and a growth [18] of 67.2%.

With `CC1(C)C(=O)/C(=C\c2ccco2)C[C@]2(C)[C@H]3CC[C@@H]4[C@@H](C(=O)/C=C/c5ccco5)CC[C@@]4(C)[C@]3(C)CC[C@@H]12` the growth [1] was 71%, the growth [2] was 75.5% and the growth [3] was 80.5%. For the same compound, the growth [4] was 115%, the growth [5] was 83.6% and the growth [6] was 109%. It also gave a growth [7] of 96.2%, a growth [8] of 95.2% and a growth [9] of 77.8%. The growth [10] was 95.1%, the growth [11] was 35% and the growth [12] was 95.7%. For the same compound, the growth [13] was 4.33% (active), the growth [14] was 71.1% and the growth [15] was 62%. It also gave a growth [16] of 61.8%, a growth [17] of 108% and a growth [18] of 101%.

With `COc1ccc(-c2n/c(=C\c3c(O)[nH]c4ccc(OC)cc34)cc3c2=Nc2ccccc2-3)cc1` the growth [1] was 7.13% (active), the growth [2] was -38.5% (active) and the growth [3] was 11.8%. The growth [4] was 135%, the growth [5] was -42.1% (active) and the growth [6] was 114%. The growth [7] was 98.3%, the growth [8] was -57.5% (active) and the growth [9] was 26.1%. The growth [10] was 4.41% (active), the growth [11] was 93% and the growth [12] was -20.1% (active). The growth [13] was 3.6% (active), the growth [14] was 0.413% (active) and the growth [15] was -22.7% (active). For the same compound, the growth [16] was -72.6% (active), the growth [17] was 22.7% and the growth [18] was 8.66% (active).

`CC(=O)N1N=C(c2ccc(C)cc2)CC1c1ccc(Oc2ccc(Br)cc2)cc1` (stereo not drawn) showed a growth [1] of 93.9%, a growth [2] of 74.8% and a growth [3] of 85.2%. It also gave a growth [4] of 88.9%, a growth [5] of 74.6% and a growth [6] of 62.1%. For the same compound, the growth [7] was 66.7%, the growth [8] was 88.3% and the growth [9] was 87.4%. It also gave a growth [10] of 73.1%, a growth [11] of 60.6% and a growth [12] of 89.3%. It also gave a growth [13] of 97.6%, a growth [14] of 86.7% and a growth [15] of 81.8%. It also gave a growth [16] of 87.3%, a growth [17] of 96.9% and a growth [18] of 85.5%.
